The nature of assay [1]: qHTS assay to identify small molecule inhibitors of chordoma cells - UCH-1 (AID 1259355). Further: nearly all actives have a fitted effect of over 55% in size. On Potency: series mostly up to about 46 µM. In outline:
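800 cells/well, overnight attach; compounds pinned at 15 concs, then auranofin/camptothecin/doxorubicin/rubitecan/topotecan combo added; 48hr 37 C, 5% CO2; CellTiter-Glo, 30min RT, luminescence.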

The nature of assay [2]: qHTS assay to identify small molecule inhibitors of chordoma cells - UCH-2 (AID 1259356).
A short description of assay [3]: P-glycoprotein substrates identified in KB-8-5-11 adenocarcinoma cell line, qHTS therapeutic library screen (AID 1346987). Further: nearly all actives have a fitted effect of over 65% in size. As to conditions: outcome: dose series up to 44.5 µM unless noted. Summed up: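 Human cervical adenocarcinoma KB-8-5-11 cells, selected in colchicine to over-express P-gp and assayed without it, were exposed for 72 h to titrated compounds. An ATP-based luminescent viability signal gave AC50.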

Results filed as inconclusive are left out. The source made the active and inactive calls. The call rests on the fitted dose curve; in most records, active means well fitted curve in the direction sought with a large enough effect; inconclusive means small, poorly fitted or top-dose-only effect, or another doubt; inactive means no such curve, though single readings can be large; an effect the other way counts as inactive or inconclusive. Where a SMILES comes first, the peptide text is derived from it. Bridges are numbered along the chain shown (N, C = ends). [ ]: non-standard residue; d: D form. The star is where a group is joined. X1 = CC[C@@H](C)[C@@H](N)C1=N[C@H](C(=O)*)CS1; d(aIle) = CC[C@H](C)[C@@H](N)C(=O)O; dOrn = NCCC[C@@H](N)C(=O)O
Potency means the concentration at half of the fitted maximal effect.

As for `C[C@H](CCC(=O)O)[C@H]1CC[C@H]2[C@@H]3CC[C@@H]4C[C@H](O)CC[C@]4(C)[C@H]3C[C@H](O)[C@]12C`, the Potency result in assay [1], in assay [2] and in assay [3] was “inactive” each time.

Take `O=C(NNCNNC(=O)c1ccncc1)c1ccncc1`: the Potency entry in assay [1], in assay [2] and in assay [3] was “inactive” each time.

For `C[C@@H]1C[C@H]2[C@@H]3CCC4=CC(=O)C=C[C@]4(C)[C@@]3(F)[C@@H](O)C[C@]2(C)[C@@]1(O)C(=O)COC(=O)c1cccc(S(=O)(=O)O)c1`, the Potency entry in assay [1], in assay [2] and in assay [3] was “inactive” in each case.

Turning to `CC[C@@H](C)[C@@H](N)C1=N[C@H](C(=O)N[C@@H](CC(C)C)C(=O)N[C@@H](CCC(=O)O)C(=O)N[C@@H](C(=O)N[C@@H]2CCCCNC(=O)[C@@H](CC(N)=O)NC(=O)[C@@H](CC(=O)O)NC(=O)[C@@H](Cc3cnc[nH]3)NC(=O)[C@@H](Cc3ccccc3)NC(=O)[C@@H]([C@H](C)CC)NC(=O)[C@@H](CCCN)NC2=O)[C@@H](C)CC)CS1` (X1-LE[d(aIle)][dK][dOrn][dI][dF][dH][dD][dN]; lactam 4-C), the Potency entry in assay [1], in assay [2] and in assay [3] was “inactive” throughout.

As for `Oc1cccc(O)c1O`, the Potency result in assay [1], in assay [2] and in assay [3] was “inactive” throughout.

On to `C=C1CC[C@H](O)CC1=C/C=C1\CCC[C@]2(C)[C@@H]([C@H](C)/C=C/[C@H](C)C(C)C)CC[C@@H]12`, for which the Potency result in assay [1], in assay [2] and in assay [3] was “inactive” each time.

As for `CCc1ncnc2cc(OC)c(OC)cc12`, the Potency result in assay [1], in assay [2] and in assay [3] was “inactive” throughout.

`CN=C1C=CC(=C(c2ccc(N(C)C)cc2)c2ccc(N(C)C)cc2)C=C1`: the Potency is 15.8 µM (active) in assay [1], 9.2 µM (active) in assay [2] and 20.6 µM (active) in assay [3].

The record behind these values is PubChem BioAssay (NCATS).
